# From PubChem BioAssay
# The source made the active and inactive calls. Unless noted, how the calls were made is not given here.
# Assays:
# [1] = resazurin metabolic signal in HepG2 cells – cell-based, resazurin fluorescence, 24 h, PK04 Diversity Set, profiling panel (AID 1172); details: HepG2 viability, higher = more signal
# [2] = budding yeast growth changes without added modifier – OD600, strain BY4716, 24 h, basal condition, primary screen (AID 1173); details: S. cerevisiae BY4716 growth, OD600, 24 h; higher = more signal, called active from +8 up or from −8 down
# [3] = viability profiling in MM1S myeloma cells – cell-based, resazurin fluorescence, basal, 24 h, PK04 Diversity Set, profiling panel (AID 1174); details: higher = more signal, called active from +8 up or from −8 down;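 further: MM1S multiple myeloma cell line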
# [4] = biological target: Dihydroorotate dehydrogenase (quinone), mitochondrial (Plasmodium falciparum (isolate 3D7)) (UniProt Q08210); test: inhibition of P. falciparum DHODH – biochemical, C-terminal His tag, absorbance 600 nm, primary screen (AID 1175); details: PfDHODH enzyme, DCIP absorbance 600 nm; higher = more signal, called active from +8 up or from −8 down;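 further: recombinant parasite enzyme with a five histidine tag at its C terminus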
# [5] = inhibition of PAO1 biofilm formation – strain PAO1, LB-PBS medium, absorbance 600 nm, primary screen (AID 1176); details: P. aeruginosa PAO1 growth/biofilm, A600, 12 h; higher = more signal
# [6] = growth modulation of vineyard yeast isolate – strain RM11-1a, OD600, basal, 24 h, primary screen (AID 1177);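 further: cultures grown under basal conditions with no added stressor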; details: S. cerevisiae RM11-1a growth, OD600, 24 h; higher = more signal, called active from +8 up or from −8 down
# [7] = growth of efflux-deficient E. coli DRC39 – strain DRC39, OD650, 24 h, E. coli filamentation inducers, primary screen (AID 1178);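 further: growth measured as culture turbidity by optical density at 650 nm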; details: E. coli DRC39 acrAB, higher = more signal, called active from +8 up or from −8 down
# [8] = growth of efflux-deficient E. coli DRC39 – strain DRC39, OD650, 48 h, E. coli filamentation inducers, primary screen (AID 1179);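 further: screen aims at cell division blockers that make cells filament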; details: E. coli DRC39 delta-acrAB growth, higher = more signal, called active from +8 up or from −8 down
# [9] = viability profiling in RPMI8226 myeloma cells – cell-based, resazurin fluorescence, basal, 24 h, PK04 Diversity Set, profiling panel (AID 1180); details: higher = more signal;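 further: RPMI8826 multiple myeloma cell line at 5000 cells per well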
# [10] = biological target: E3 ubiquitin-protein ligase XIAP (Homo sapiens) (UniProt P98170); test: small molecules binding XIAP protein – biophysical, small-molecule microarray, fluorescence 635 nm, primary screen (AID 1181); details: higher = more signal;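 further: score merges 667 nm emission and signal to noise over triplicate slides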
# [11] = tested on: XIP peptide (Xip251-270) binding; test: XIP fragment 251-270 binding compounds – biochemical, small-molecule microarray, fluorescence 635/667 nm, 0.1 µg/mL protein, primary screen (AID 1182); details: fluorescent protein binding, 635 nm, higher = more signal, called active from +8 up or from −8 down
# XIP peptide (Xip251-270) = test: compounds binding XIP fragment 251-270 – biochemical, small-molecule microarray, fluorescence 635/667 nm, 0.5 µg/mL protein, primary screen (AID 1183); details: fluorescence 635 nm, higher = more signal
# [12] = blood-stage malaria parasite viability loss – strain 3D7, DAPI fluorescence, 100 nL, primary screen (AID 1184);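 further: parasites grown inside human red blood cells in medium with human serum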; details: P. falciparum 3D7 growth, 3 d, higher = more signal
# [13] = biological target: Homeobox protein Hox-A13 (Mus musculus) (UniProt Q62424); test: disruptors of Hoxa13 oligonucleotide interaction – biochemical, fluorescence polarization, labeled oligonucleotide, primary screen (AID 1185); details: Hoxa13:DNA binding, 15 min, higher = more signal, called active from +8 up or from −8 down
# [14] = blockers of DNA damage checkpoint Chk1 activation – imaging, HeLa, hydroxyurea, phospho-Chk1 antibody, percent positive cells, primary screen (AID 1186); details: hydroxyurea-induced phospho-Chk1 immunofluorescence imaging, higher = more signal
# [15] = blockers of DNA damage checkpoint Chk1 activation – imaging, HeLa, hydroxyurea, phospho-Chk1 nuclear intensity, primary screen (AID 1187); details: hydroxyurea-induced phospho-Chk1 immunofluorescence imaging, higher = more signal
# Chain of Dihydroorotate dehydrogenase (quinone), mitochondrial (Plasmodium falciparum (isolate 3D7)) (Q08210 whole entry, looked up): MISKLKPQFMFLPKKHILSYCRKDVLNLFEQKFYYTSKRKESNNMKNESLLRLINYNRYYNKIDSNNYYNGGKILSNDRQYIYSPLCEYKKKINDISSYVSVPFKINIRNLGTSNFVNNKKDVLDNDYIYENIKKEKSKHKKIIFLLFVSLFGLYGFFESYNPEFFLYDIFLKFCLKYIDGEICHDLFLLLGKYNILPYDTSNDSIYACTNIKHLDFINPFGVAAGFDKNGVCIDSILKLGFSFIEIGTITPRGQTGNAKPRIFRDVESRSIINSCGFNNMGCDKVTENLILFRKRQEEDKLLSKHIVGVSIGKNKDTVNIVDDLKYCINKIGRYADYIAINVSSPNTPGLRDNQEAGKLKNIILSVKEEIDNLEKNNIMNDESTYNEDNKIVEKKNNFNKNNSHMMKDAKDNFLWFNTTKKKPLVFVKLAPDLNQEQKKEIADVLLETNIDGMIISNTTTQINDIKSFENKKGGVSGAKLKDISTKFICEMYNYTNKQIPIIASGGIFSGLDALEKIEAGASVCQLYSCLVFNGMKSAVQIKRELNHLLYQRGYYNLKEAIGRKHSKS
# Chain of Homeobox protein Hox-A13 (Mus musculus) (Q62424 whole entry, looked up): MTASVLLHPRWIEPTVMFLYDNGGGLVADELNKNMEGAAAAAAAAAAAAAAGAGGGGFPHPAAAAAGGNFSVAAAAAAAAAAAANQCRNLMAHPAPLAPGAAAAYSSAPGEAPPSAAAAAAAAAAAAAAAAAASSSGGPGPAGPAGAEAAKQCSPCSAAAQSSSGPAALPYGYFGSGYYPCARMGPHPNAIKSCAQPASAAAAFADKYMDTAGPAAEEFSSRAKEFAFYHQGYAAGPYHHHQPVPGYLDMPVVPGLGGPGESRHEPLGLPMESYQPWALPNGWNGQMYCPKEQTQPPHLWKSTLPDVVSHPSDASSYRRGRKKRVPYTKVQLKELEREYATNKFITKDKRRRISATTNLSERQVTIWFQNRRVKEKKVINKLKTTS
# Chain of E3 ubiquitin-protein ligase XIAP (Homo sapiens) (P98170 whole entry, looked up, the tested form may be a part): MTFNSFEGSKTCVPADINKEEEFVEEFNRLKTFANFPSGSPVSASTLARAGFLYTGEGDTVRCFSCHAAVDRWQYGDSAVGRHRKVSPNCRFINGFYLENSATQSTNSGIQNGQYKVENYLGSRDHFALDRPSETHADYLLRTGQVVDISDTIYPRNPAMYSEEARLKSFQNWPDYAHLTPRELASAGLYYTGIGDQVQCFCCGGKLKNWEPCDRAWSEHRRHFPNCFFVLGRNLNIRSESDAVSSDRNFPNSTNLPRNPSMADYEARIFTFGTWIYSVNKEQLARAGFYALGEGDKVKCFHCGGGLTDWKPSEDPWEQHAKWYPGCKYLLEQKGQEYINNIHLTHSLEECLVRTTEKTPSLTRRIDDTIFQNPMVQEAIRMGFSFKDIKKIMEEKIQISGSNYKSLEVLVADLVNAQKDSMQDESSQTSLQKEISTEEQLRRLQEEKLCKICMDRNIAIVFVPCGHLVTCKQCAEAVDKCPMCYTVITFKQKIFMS
Structure (SMILES),z-score [1],z-score [2],z-score [3],composite z-score [4],z-score [5],z-score [6],z-score [7],z-score [8],z-score [9],composite z-score [10],composite z-score [11],composite z-score (XIP peptide (Xip251-270)),z-score [12],z-score [13],z-score [14],z-score [15]
C=C(/C(=C/C[C@H](OC(C)=O)c1ccc(CO)o1)c1cc(C(=O)OC)ccc1OC)C(C)C,-0.783,0.18 (inactive),-1.14 (inactive),-3.65 (inactive),-0.0342 (inactive),0.447 (inactive),-1.42 (inactive),-0.94 (inactive),-1.34,-0.0807,-0.508 (inactive),-0.567,-2.09,-4.8 (inactive),-0.33 (inactive),-0.286 (inactive)
C=C(C)[C@@H]1CC=C(C(O)C2C=CC3C(=O)N(c4ccccc4)C(=O)C3N2Nc2ccccc2)CC1 (stereo partly drawn),-0.126,-1.81 (inactive),0.272 (inactive),-0.376 (inactive),1.6 (inactive),0.367 (inactive),0.195 (inactive),-0.0871 (inactive),0.37,0.0997,0.0668 (inactive),0.717,0.759,-2.62 (inactive),-0.437 (inactive),-0.626 (inactive)
CCCC[C@@H]1C[C@H]1[C@@H](NC(=O)c1ccco1)c1ccccc1C(F)(F)F,-0.153,1.67 (inactive),-1.25 (inactive),-0.265 (inactive),-0.0298 (inactive),-0.064 (inactive),-0.714 (inactive),-0.127 (inactive),-0.594,0.271,0.259 (inactive),-0.623,-0.7,2.24 (inactive),0.445 (inactive),-0.353 (inactive)
COCCCNC(=O)[C@@H]1c2ccccc2C(=O)N(Cc2ccccc2Cl)[C@H]1c1ccc(CO)cc1,-0.378,-0.259 (inactive),0.655 (inactive),-0.636 (inactive),0.692 (inactive),-1.02 (inactive),0.987 (inactive),1.16 (inactive),0.871,0.78,0.432 (inactive),0.0699,0.652,-2.2 (inactive),-0.57 (inactive),-0.352 (inactive)
C=CCNC(=O)[C@@H]1[C@H]2C(=O)O[C@H](c3ccccc3)[C@H](c3ccccc3)N2[C@H](c2ccc(O)cc2)[C@@]12C(=O)N(C(=O)OCCOC)c1ccc(C#CCNC(N)=O)cc12,-0.0359,0.0215 (inactive),-0.0272 (inactive),-1.74 (inactive),0.318 (inactive),-0.586 (inactive),0.916 (inactive),1.39 (inactive),0.302,-0.17,0.963 (inactive),0.787,0.251,-2.11 (inactive),-0.26 (inactive),-0.436 (inactive)
COC(=O)[C@@]1(CCC(=O)OC(C)(C)C)N=C(c2ccc(OCCCO)cc2)O[C@H]1c1ccccc1N=[N+]=[N-],-1.15,0.381 (inactive),-6.96 (inactive),0.414 (inactive),2.78 (inactive),1 (inactive),0.276 (inactive),-0.903 (inactive),-5.04,0.168,1.35 (inactive),0.664,-2.33,-2.14 (inactive),0.114 (inactive),-0.229 (inactive)
COC(=O)C[C@H]1O[C@]2(C(=O)N(C)c3ccccc32)[C@@H](C)[C@@H]1[Si](C)(C)F,0.951,-2.55 (inactive),1.55 (inactive),-1.49 (inactive),0.908 (inactive),-2.64 (inactive),1.51 (inactive),0.847 (inactive),2.42,0.103,-0.0066 (inactive),0.181,0.522,-1.19 (inactive),0.23 (inactive),0.843 (inactive)
C=CC(=C)[C@H]1Oc2ccccc2S(=O)(=O)N2CCC[C@@H]12,-0.702,-3 (inactive),-0.205 (inactive),0.742 (inactive),-0.389 (inactive),-0.377 (inactive),-0.553 (inactive),-0.84 (inactive),-0.973,-0.02,0.323 (inactive),-0.253,-0.0753,-1.9 (inactive),0.142 (inactive),0.342 (inactive)
C=C(COC)/C(=C/C[C@H](OC(C)=O)c1ccc(CO)o1)c1cc(C(=O)OC)ccc1OC,-0.613,-0.0209 (inactive),-0.891 (inactive),-6.52 (inactive),-0.317 (inactive),-0.253 (inactive),-1.38 (inactive),-0.816 (inactive),-0.746,0.0101,0.443 (inactive),-0.257,-2.07,-4.87 (inactive),-0.45 (inactive),-0.735 (inactive)
C=C(COC)/C(=C/C[C@@H](OC(=O)c1ccncc1)c1ccc(CO)o1)c1cc(C(=O)OC)ccc1OC,0.755,-0.439 (inactive),0.0477 (inactive),-2.14 (inactive),1.03 (inactive),0.0707 (inactive),1.19 (inactive),1.03 (inactive),0.515,1.7,0.215 (inactive),0.838,-0.644,-4.26 (inactive),-0.255 (inactive),-0.162 (inactive)
CCOC(=O)C1=C[C@@H](C(C)(C)C)N(S(=O)(=O)c2ccc(C)cc2)[C@H]1c1ccc(F)cc1,-0.457,2.32 (inactive),-0.544 (inactive),0.412 (inactive),-0.116 (inactive),1.78 (inactive),-0.731 (inactive),-0.791 (inactive),-2.36,-0.02,0.475 (inactive),0.106,-1.92,-0.636 (inactive),-0.324 (inactive),-0.725 (inactive)
O=C1c2ccccc2[C@](Cc2ccccc2I)(C(=O)NCCN2CCOCC2)[C@H](c2ccc(CO)cc2)N1C1CCCCC1,-0.16,-1.21 (inactive),-0.526 (inactive),-0.119 (inactive),0.531 (inactive),0.358 (inactive),0.29 (inactive),0.205 (inactive),-0.954,0.0623,0.45 (inactive),0.652,-1.79,-5.61 (inactive),0.16 (inactive),-6.65 (inactive)
CCOC(=O)C[C@H]1[C@H](OC(=O)c2ccc(-c3ccccc3)cc2)[C@@H](NC(=O)Cc2ccc(OC)cc2)c2cc(OCCCO)ccc2N1C(=O)c1ccccc1,-0.616,0.695 (inactive),-0.113 (inactive),0.11 (inactive),-0.252 (inactive),0.87 (inactive),0.303 (inactive),0.339 (inactive),0.0662,0.15,-0.243 (inactive),-0.464,-0.791,-2.14 (inactive),0.2 (inactive),0.106 (inactive)
CC(=O)NCCCC[C@@H]1NC(=O)[C@H]2C[C@@H](C(=O)NCCCCCCNC(=O)CS)[C@@H](c3ccc(O)cc3)N2C1=O,-0.294,0.429 (inactive),-0.523 (inactive),0.761 (inactive),1.08 (inactive),0.518 (inactive),-0.622 (inactive),-1.35 (inactive),-0.803,0.125,0.957 (inactive),0.818,-1.26,-4.69 (inactive),0.307 (inactive),0.663 (inactive)
CC(C)C(O)C1C=CC2C(=O)NC(=O)C2N1Nc1ccc(Cl)cc1Cl (stereo not drawn),-1.29,-9.69 (active),-1.59 (inactive),0.0813 (inactive),0.751 (inactive),1.05 (inactive),-0.456 (inactive),-0.527 (inactive),-1.93,-0.02,0.471 (inactive),-0.615,0.0359,-3.95 (inactive),0.998 (inactive),0.237 (inactive)
CN(C)CCCCCCNC(=O)[C@@H]1C[C@@H]2C(=O)N[C@@H](Cc3ccccc3)C(=O)N2[C@@H]1c1ccc(O)cc1,-0.591,-0.58 (inactive),-1.09 (inactive),0.0288 (inactive),-0.0059 (inactive),0.179 (inactive),-0.725 (inactive),-1.25 (inactive),-0.974,0.458,0.594 (inactive),0.887,-1.19,-2.65 (inactive),-0.165 (inactive),0.272 (inactive)
C#C[C@H](O[Si](C#Cc1ccc(Oc2ccccc2)cc1)(C(C)C)C(C)C)c1ccccc1,-1.03,-12.7 (active),-0.675 (inactive),-0.289 (inactive),0.702 (inactive),0.619 (inactive),-0.363 (inactive),-0.172 (inactive),-1.73,-0.132,0.359 (inactive),-0.418,-1,-1.04 (inactive),0.179 (inactive),-0.049 (inactive)
CNS(=O)(=O)c1ccc(C)cc1,0.925,-1.13 (inactive),0.68 (inactive),-1.05 (inactive),0.426 (inactive),-1.4 (inactive),0.738 (inactive),0.774 (inactive),-0.149,-0.328,0.493 (inactive),-0.259,0.749,-0.38 (inactive),-0.41 (inactive),-0.155 (inactive)
